# Screening data as filed in PubChem.
# BoNT F protease: inhibitors of Botulinum neurotoxin F light chain protease; Multiplex microsphere protease cleavage assay, flow cytometry; hit rate 0.22% among 360,000; inhibition, % at 10 µM; in the data active means inhibition above about 35%, passing the limit was not always enough; inconclusive means no clear call, values can overlap the other calls; further: plate controls were buffer without enzyme for full effect and enzyme alone for no effect
# Anthrax LF prot: anthrax lethal factor protease inhibition. multiplex microsphere protease cleavage assay, LF. inhibition, % at 10 µM. hit rate 0.12% among 360,000. AID 588501; further: plate controls were buffer without enzyme for full effect and enzyme alone for no effect
# Target sequence (P15917 whole entry, looked up): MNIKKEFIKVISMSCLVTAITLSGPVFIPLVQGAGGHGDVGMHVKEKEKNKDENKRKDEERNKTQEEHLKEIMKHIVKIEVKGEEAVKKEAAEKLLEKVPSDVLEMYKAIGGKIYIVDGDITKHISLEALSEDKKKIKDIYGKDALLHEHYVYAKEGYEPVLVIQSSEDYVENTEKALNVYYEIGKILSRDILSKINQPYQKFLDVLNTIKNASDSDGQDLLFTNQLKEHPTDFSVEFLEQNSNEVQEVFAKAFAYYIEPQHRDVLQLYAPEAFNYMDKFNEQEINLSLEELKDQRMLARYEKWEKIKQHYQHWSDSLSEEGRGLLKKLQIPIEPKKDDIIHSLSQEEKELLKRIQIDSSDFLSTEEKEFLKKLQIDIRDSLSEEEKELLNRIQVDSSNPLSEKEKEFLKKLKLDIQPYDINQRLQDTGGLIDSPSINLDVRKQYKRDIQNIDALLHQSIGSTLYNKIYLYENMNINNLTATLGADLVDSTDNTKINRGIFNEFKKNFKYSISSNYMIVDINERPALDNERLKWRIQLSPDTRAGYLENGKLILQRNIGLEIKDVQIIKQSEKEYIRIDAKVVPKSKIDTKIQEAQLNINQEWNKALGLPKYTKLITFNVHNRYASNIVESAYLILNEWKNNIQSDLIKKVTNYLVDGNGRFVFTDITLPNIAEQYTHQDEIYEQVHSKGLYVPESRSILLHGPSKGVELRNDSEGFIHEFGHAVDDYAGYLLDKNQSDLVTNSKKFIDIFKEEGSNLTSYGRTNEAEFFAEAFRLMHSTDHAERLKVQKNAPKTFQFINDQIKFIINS
# Bead autofluor: compound fluorescence in toxin protease inhibitor counterscreen. compound autofluorescence counterscreen, microsphere flow cytometry; active compounds read high. fluorescence intensity (test concentration not listed). hit rate 3.1% among 360,000. AID 624483; in the data active means fluorescence intensity above about 16000; inconclusive means no clear call, values can overlap the other calls
# PriA SSB inh: blocks PriA binding to SSB C-terminal tail | AlphaScreen SSBct-PriA binding, biotinylated peptide | inhibition, % at 33 µM | hit rate 0.6% among 430,000 | AID 1272365; in the data active means inhibition mostly above about 37%, no sharp cut-off; inactive means mostly below about 20%;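 further: plate controls were negative control peptide for no effect and reference peptide for full effect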
# BoNT-A LC inh2: inhibitors of Botulinum neurotoxin A light chain protease. multiplex microsphere protease substrate cleavage, flow cytometry. hit rate 0.17% among 360,000. AID 588499. inhibition, % at 10 µM; further: plate controls were buffer without enzyme for full effect and enzyme alone for no effect
# * hit, by the source's call; ? = inconclusive; / = not tested or not shown. Sampled rows, rich in hits. Any-hit rate of the full collection: about 3.1%. Unless noted, no stated cut-off is given here; in the data, active means inhibition above about 30%; inconclusive means no clear call, values can overlap the other calls; inactive means below that.
SMILES,BoNT F protease,Anthrax LF prot,Bead autofluor,PriA SSB inh,BoNT-A LC inh2
CCOc1ccc(C(=S)N2CCCC2)cc1OC,0,0,1970,-4,0
COc1ccc(S(=O)(=O)NCCC(C)C)cc1C,0,-1,23019*,-30,1
CCNC(=S)NNC(=O)c1ccccn1,-10,-4,9906,92*,-3
Fc1ccc(C(c2nnnn2C2CCCC2)N2CCc3ccccc32)cc1 (configuration not stated),-5,-3,17043*,3,-3
CCn1c(CCNC(=O)c2cccs2)nnc1SCC(=O)NC1CCCCC1,4,-7,21522*,-2,?
CCN1C(=O)Cc2cc(NC(=O)c3cccc(OC)c3OC)ccc21,/,/,/,19,/
COc1cc(C)c(S(=O)(=O)Nc2ccc(CC(=O)O)cc2)cc1C,-8,-3,25248*,-15,-6
CCOC(=O)c1nnc(-c2ccccc2)nc1NCc1ccccc1,0,0,24408*,-22,-1
CN1C(=O)NC(c2ccccc2)C2=C1CN(CCc1ccccc1)C2=O (configuration not stated),-2,0,20821*,-20,?
CSc1nnc(C)c(=O)n1COC(=O)c1cc2ccccc2oc1=O,/,/,/,-4,/
COc1cccc(COc2coc(C(=O)Nc3ccc(OC(F)(F)F)cc3)cc2=O)c1,/,/,/,-18,/
Cc1nn(C)c(=O)n1-c1ccc(Oc2ccccc2)cc1,4,-2,21312*,-6,3
COc1ccc2cc(C#N)c(SCC(=O)NNC(=O)Cc3ccccc3)nc2c1,-2,0,19935*,-6,1
Cc1ccc(CSc2nnc(C(F)(F)F)n2Cc2ccc(F)cc2)cc1,7,1,9775,-85,1
CCOc1ccc(N2C(=O)/C(=C/c3ccco3)C(=O)NC2=S)cc1,47*,-11,2781,5,3
O=C(NCc1cccnc1N1CCOCC1)C1CCc2nc[nH]c2C1 (configuration not stated),/,/,/,-14,/
O=C(CCS(=O)(=O)c1ccccc1)Nc1nc(-c2ccc3c(c2)CCCC3)cs1,/,/,/,-11,/
O=C(Nc1nc(-c2cc(Cl)ccc2Cl)cs1)c1ccccc1[N+](=O)[O-],/,/,/,19,/
Cc1cc(NC(=O)c2ccc(F)cc2)n(-c2nc3ccc(F)cc3s2)n1,/,/,/,-14,/
C=CCn1c(SCC(=O)Nc2cccc3ccccc23)nnc1-c1cnccn1,5,-3,16132*,-4,2
Cn1nccc1C(=O)Nc1ccc(S(C)(=O)=O)cc1,/,/,/,-9,/
COc1ccccc1[C@H](CNS(=O)(=O)c1ccc2c(c1)OCCO2)OC,/,/,/,-9,/
O=C1Nc2ccccc2/C1=C/c1cnc[nH]1,0,-7,19606*,8,3
COc1cccc(C(=O)CSc2nc3ccccc3n2CC(=O)N2CCOCC2)c1,-6,-2,9737,9,0
CCc1cc(OCCN2C(=O)NC(C)(C)C2=O)ccc1Cl,-5,-10,20493*,-10,0
SMILES,BoNT F protease,Anthrax LF prot,Bead autofluor,PriA SSB inh,BoNT-A LC inh2
CC1CCCCC1NC(=O)c1ccc(N2CCCC2=O)cc1 (configuration not stated),1,0,22649*,-9,?
COc1cc2c(cc1OC)CN(c1ncnc3scc(-c4ccc(Cl)cc4)c13)CC2,/,/,/,-9,/
CCOc1ccc(NC(=S)NC(C)(C)C)cc1,/,/,/,3,/
COc1ccc(OC)c(NC(=O)c2ccccc2SC)c1,-3,0,16141*,-1,0
COC(=O)c1cccc(NC(=O)/C(=C\c2ccccc2)NC(=O)c2ccccc2Cl)c1,-1,-5,9655,-2,0
COCn1c(-c2cccc(Br)c2)nc2ccccc21,0,-5,19656*,-14,?
CCN(c1ccc(N=Cc2c(O)n(Cc3ccc(OC)cc3)c(=O)c3ccccc23)cc1)C(C)C,52*,13,55670*,-3,37*
O=C(NCC1CCN(c2ncccn2)CC1)c1ccc2nsnc2c1,/,/,/,-10,/
Fc1ccc(C(c2nnnn2CCc2ccccc2)N2CCCc3ccccc32)cc1 (configuration not stated),-33,-6,5148,-12,-2
COc1cc(NC(=O)NCC(c2ccc3c(c2)CCCN3C)N2CCCC2)cc(OC)c1 (configuration not stated),/,/,/,40*,/
CCOC(=O)c1cnc(SCC(=O)c2ccccc2)nc1N,-4,0,24281*,8,-1
CC(=O)Nc1cccc(NC(=O)CSc2nnc(Cc3cccn3C)n2-c2ccc(F)cc2)c1,2,-8,21922*,6,2
COc1cccc(CN2CCN(c3ccc(F)cc3)CC2)c1OC,8,-1,3652,/,0
O=C(NCc1ccco1)C1CN(S(=O)(=O)c2ccccc2)CCN1S(=O)(=O)c1ccccc1 (configuration not stated),6,1,20955*,-23,4
COc1cccc(N2CC(C(=O)OC(C)C(=O)c3ccccc3)CC2=O)c1 (configuration not stated),-1,-1,22234*,-6,?
O=C(NCCc1csc(-n2cccn2)n1)c1cnccn1,/,/,/,-18,/
CCOc1cccc(OCCCCN2CCOCC2)c1,0,1,2461,-16,0
Cc1nn(Cc2ccc([N+](=O)[O-])cc2)c(=O)n1-c1ccccc1,10,-10,17702*,-5,?
O=c1c2ccccc2[nH]c(=S)n1CC1CCCO1 (configuration not stated),-42,0,3806,-3,-1
O=C(CSc1nc(N2CCCCC2)nc2ccccc12)Nc1ccc2c(c1)OCCO2,/,/,/,-8,/
CCOC(=O)C1CCCN(C/C=C/c2ccccc2[N+](=O)[O-])C1 (configuration not stated),13,-7,16661*,-7,10
O=S(=O)(Nc1ccc(S(=O)(=O)Nc2nccs2)cc1)c1ccc(Br)cc1,-2,-4,5904,-5,0
CC1(C)C2CC=C(CN3CCOCC3)C1C2 (configuration not stated),1,-1,22704*,-20,1
C=CCn1c(CCC)nc2ccccc21,0,0,4013,-24,0
COc1cc2nc3sc(Nc4ccc(C)c(Cl)c4)nn3c(=O)c2cc1OC,/,/,/,1,/
SMILES,BoNT F protease,Anthrax LF prot,Bead autofluor,PriA SSB inh,BoNT-A LC inh2
CC12CN3CC(C)(CN(C1)C3c1cccs1)C2O (configuration not stated),-7,-4,17129*,1,-3
CCOC(=O)c1sc(NC(=O)C2C3C=CC(C3)C2C(=O)O)nc1C (configuration not stated),-2,0,23393*,-22,0
CN1CCCc2cc(CCNC(=O)COc3ccc(Cl)cc3Cl)ccc21,/,/,/,-10,/
O=C(c1cnc(-c2ccc(Cl)cc2)s1)c1ccc(Cl)cc1Cl,-2,3,16515*,7,2
CSc1nc2c(c(=O)n1CCc1ccccc1)SCC2,/,/,/,0,/
Cc1ccc(N(CC(=O)N2CCN(C3CCCCC3)CC2)S(=O)(=O)c2cccnc2)cc1,1,1,21207*,3,?
O=C1CC(N2CCOCC2)C(=O)N1c1ccccc1Cl (configuration not stated),-1,-1,9180,3,-1
O=C(CSc1nccn1Cc1ccc(Cl)cc1)Nc1ccc2c(c1)OCCO2,/,/,/,42*,/
COc1ccc(Cc2nnc(SCC(=O)NC(C)c3ccccc3)o2)cc1 (configuration not stated),1,1,22651*,-19,2
